Hit rate of the full screen: of about 420,000 compounds, about 64,000 (15%) were called active. Not shown: some 27% with an inconclusive outcome. The list is a sample of the results. A number with no mark means an inactive call. Calls come from the whole dose curve; as a rule, active = well fitted inhibition curve with a large enough effect; inconclusive = small, poorly fitted or top-dose-only effect; inactive = flat fitted curve, though single readings scatter.
Experiment: qHTS for Inhibitors of human tyrosyl-DNA phosphodiesterase 1 (TDP1): qHTS in cells in absence of CPT; note: nearly all actives have a fitted effect of over 55% in size
Settings: DT40 Tdp1-/- hTDP1 cells, no CPT, ATP luminescence, 48 h; activity change, negative = growth inhibition: at 46.2 µM (top of the series)
Summary of the method: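 Growth kinetics read by CellTiter-Glo luminescence after ≥48 hr at 37 °C. Cells: DT40 Tdp1-/- stably carrying human TDP1, 400 per well, compound exposure in the absence of CPT (DMSO vehicle).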
% is set by controls: 0 for no effect and ±100 for the full control effect; potency is the fitted concentration of half-maximal effect.

Row | Structure (SMILES) | activity change, negative = growth inhibition [%] | Potency
1 | CCOC(=O)c1c(Cc2ccc(Cl)cc2)c[nH]c1C | -25.9 | 
2 | COc1ccc(Cc2nc3ccc(C(=O)N4CCC(N(C)C)C4)cc3o2)cc1 (centres undefined) | 9.41 | 
3 | CC(C)N(C(=O)[C@H]1C[C@H](CC(=O)NC(C)(C)C)C(=O)N2CCc3c([nH]c4ccc(Cl)cc34)[C@]12C)C(C)C |  | 6.51 µM (active)
4 | CC1(C)Cc2c(sc3nc4n(c(=N)c23)CCCCC4)CO1 | -24.4 | 
5 | O=C(O)c1ccccc1C(=O)Nc1ccccc1[N+](=O)[O-] | -0.699 | 
6 | O=C(CN1C(=O)c2ccc([N+](=O)[O-])cc2C1=O)Nc1nnc(C2CC2)s1 | -1.22 | 
7 | COCC(=O)N1CCc2ccc(NC(=O)c3ccccc3Cl)cc2C1 | 18.5 | 
8 | COc1ccccc1CNC(=O)CSc1nc(=O)n(Cc2ccncc2)c2c1CCC2 | 5.82 | 
9 | COc1cc2c(cc1OC)/C(=C/C(=O)c1ccc(NC(C)=O)cc1)NCC2 | -28.9 | 
10 | CCOC(=O)C1=C(CNC2CCCCC2)NC(=O)NC1c1cc(C)ccc1C (centres undefined) |  | 20.6 µM (active)
11 | COc1ccccc1C(=O)NC(=O)COC(=O)C1CC1 | -0.675 | 
12 | CN(C)c1nc(-c2cccnc2)nc(-c2ccc(Cl)cc2)c1C#N | -26.8 | 
13 | O=S(=O)(c1ccc(-c2ccccc2)cc1)N1CCCC1 | 6.42 | 
14 | CCCCn1c(N)c(N(CC(C)C)C(=O)c2ccc(Br)o2)c(=O)[nH]c1=O | -34.5 | 
15 | Cc1cccc(NC(=O)CCN2CC(C)CC(C)C2)c1 (centres undefined) | 13.4 | 
16 | CC(=O)Nc1ccc(NC(=O)CSc2nnc(C3CC3)n2-c2ccccc2)cc1 | -15.9 | 
17 | COc1ccc(/C(O)=C2/C(=O)C(=O)N(c3nc(C)c(C)s3)C2c2ccco2)cc1 (centres undefined) | -16.5 | 
18 | CC(Cc1cccs1)NC(=O)NC1CCCCC1 (centres undefined) |  | inactive
19 | Cc1cccc(C)c1NC(=O)COC(=O)c1ccccc1O | 13.8 | 
20 | COc1ccc(C2(C)NC(=O)N(CC(=O)c3ccc4c(c3)OCO4)C2=O)cc1 (centres undefined) | -20.5 | 
21 | Cc1nnc(OCC(=O)NCCC2=CCCCC2)c2ccccc12 | -11.7 | 
22 | CCCOc1ccc(N/C=C/C(=O)C(C)(C)C)cc1 | -17.9 | 
23 | COc1ccc(C(=O)NC2CC2)cc1OC1CCN(Cc2ccc(SC)cc2)CC1 | -1.42 | 
24 | O=C1/C(=C/c2ccc3c(c2)OCO3)CCC/C1=C\c1ccc2c(c1)OCO2 | -29.6 | 
25 | COc1ccccc1NC(=O)C(C)OC(=O)CC1CCCC1 (centres undefined) | -0.667 | 
26 | COc1ccc(C2/C(=C(/O)c3ccc4c(c3)CC(C)O4)C(=O)C(=O)N2Cc2ccncc2)cc1 (centres undefined) | 2.22 | 

Row | Structure (SMILES) | activity change, negative = growth inhibition [%] | Potency
27 | Cc1oc2c(c1C(=O)N1CCOCC1)C(=O)c1ccccc1C2=O |  | 2.59 µM (active)
28 | Cc1cccc(NC(=O)Nc2cccc(Oc3c(F)c(F)c(F)c(F)c3F)c2)c1 |  | 18.4 µM (active)
29 | CCOc1ccc(-c2cc3c(=O)n(CC(=O)NCc4ccc(OC)cc4)ccn3n2)cc1 | -10.6 | 
30 | c1ccc(CCN2CN=C(Nc3nc4ccccc4o3)NC2)cc1 | -27.1 | 
31 | O=C(NCCCN1CCOCC1)c1cc(-c2cccc(O)c2)on1 | -18.6 | 
32 | O=C1CCC(C(=O)OCC(=O)Nc2ccc(OC(F)F)cc2)=NN1 | 2.66 | 
33 | Cc1ccc(C(=O)NNC(=O)c2cccs2)cc1 | -20 | 
34 | CCOc1cc2[nH]c(=S)n(Cc3ccc(C(=O)NCCOC)cc3)c(=O)c2cc1OCC | -12.9 | 
35 | CC(=O)c1ccc(N2CCN(CC(=O)Nc3ccccc3N3CCOCC3)CC2)cc1 |  | 10.3 µM (active)
36 | COc1ccc(NC(=O)CSc2nnc(-c3nnn(-c4ccc(F)cc4)c3C)o2)cc1 | -26.3 | 
37 | CCOC(=O)N1CCN(Cc2oc(CO)cc(=O)c2O)CC1 | 3.91 | 
38 | COc1ccc(-c2[nH]nc3c2C(c2ccncc2)C(C#N)=C(N)O3)cc1 (centres undefined) | -26.7 | 
39 | C=CCOC(=O)C1=C[C@H](c2ccc(Br)cc2)C[C@H](OCCCCO)O1 | -17.2 | 
40 | Cn1c(=O)n(C)c2cc(NS(=O)(=O)c3ccc(F)cc3)ccc21 | -75.4 | 
41 | CCCc1c(C(=O)O)cnn1-c1ccc(Cl)cc1 | -21.2 | 
42 | CC(Sc1nnc(-c2cccs2)n1C1CC1)C(=O)NCC1CCCO1 (centres undefined) | -3.43 | 
43 | O=C(COc1ccc(Cl)cc1Cl)NCCCNC(=O)c1cnccn1 | -22.6 | 
44 | COc1cccc(NC(=O)c2ccccc2SC)c1 | 1.33 | 
45 | Cc1cc(C(=O)OC(C)C(=O)NC2CCCCC2C)c(C)o1 (centres undefined) | -4.96 | 
46 | Cc1cc2cc3n(c2nn1)N=C(Cl)CC3 |  | 11.6 µM (active)
47 | Cc1ccc(NC(=O)COC(=O)C2CC2)cc1S(=O)(=O)N1CCOCC1 | 0.794 | 
48 | CCCCCNC(=O)C(c1ccc(OC)cc1)n1c(=O)c(-c2ccccc2)nc2ccccc21 (centres undefined) |  | 20.6 µM (active)
49 | CC(C)(C)NC(=O)NC(=O)COC(=O)Cn1c(C(F)(F)F)nc2ccccc21 | -6.14 | 
50 | COc1ccc(Cl)cc1-n1c(=S)sc2c(=O)n(-c3ccc(F)cc3)c(SCC(=O)O)nc21 | 1.54 | 
51 | COc1ccc(C(C)(O)c2nc(-c3cc(F)cc(F)c3)cs2)cc1 (centres undefined) |  | 16.4 µM (active)
52 | CC(C)c1nccn1S(=O)(=O)c1cc([N+](=O)[O-])ccc1Cl | -15 | 

Row | Structure (SMILES) | activity change, negative = growth inhibition [%] | Potency
53 | CCn1c(SCC(=O)NC2=NCCS2)nnc1C(C)NC(=O)c1ccccc1F (centres undefined) | -2.37 | 
54 | CCN(CC)c1ccc(/C=N/NC(=O)c2cnccn2)c(O)c1 |  | 4.11 µM (active)
55 | COc1ccc(/C=N/N=C2/C(=O)Nc3ccccc32)cc1O | -21.8 | 
56 | O=C(Oc1cccc(NC2=NS(=O)(=O)c3ccccc32)c1)c1ccncc1 | -0.45 | 
57 | CC(=O)Nc1ccc2nc(SCCOc3cc(C)cc(C)c3)sc2c1 |  | 16.4 µM (active)
58 | O=C(c1cccs1)N1C[C@H](n2cc(C3CC3)nn2)[C@@H](O)C[C@@H]1c1ccccc1 | -26.4 | 
59 | CC(C)NC(=O)Nc1ccc2c(c1)C(=O)N([C@H](C)CO)C[C@H](C)[C@@H](CN(C)Cc1ccc(C(F)(F)F)cc1)OCCCC[C@@H](C)O2 | -20.4 | 
60 | COC(=O)/C=C(\Oc1ccccc1)C1(O)CCCCC1 | -6.36 | 
61 | COC(=O)c1ccc(COC(=O)c2cnc(Cl)c(Cl)c2)cc1 | -7.94 | 
62 | Cc1c(-c2cccc(Cl)c2)nc2ccccc2c1C(=O)OCC(=O)N(C)C1CCS(=O)(=O)C1 (centres undefined) | -18.4 | 
63 | CCc1ccc(CNC(=O)CCc2nc(-c3cccs3)no2)cc1 | -19.3 | 
64 | Cc1cccc(OCC(O)CN2CCN(CCN3C(=O)c4cccc5cccc(c45)C3=O)CC2)c1C (centres undefined) |  | 25.9 µM (active)
65 | CC(=O)Nc1ccc(-c2nc3ccccc3o2)cc1 | 9.6 | 
66 | CN(C)S(=O)(=O)c1cc(NC(=O)CN2C(=O)NC3(CCCc4ccccc43)C2=O)ccc1Cl (centres undefined) |  | 14.6 µM (active)
67 | CC(C)C[C@H](NC(=O)C1CCC(CNC(=O)[C@@H]2CCCN2C(=O)OC(C)(C)C)CC1)C(=O)O (some centres undefined) | -8.04 | 
68 | COc1ccc(-c2nc(S(=O)(=O)c3ccccc3)c(N3CCCCC3)o2)cc1 |  | 18.4 µM (active)
69 | Cc1nnnn1/C(=C\c1ccccc1)C(=O)OCC(=O)N1CC2(C)CC1CC(C)(C)C2 (centres undefined) |  | 14.6 µM (active)
70 | Cn1c2ccccc2c(=O)c2c(=O)n(Cc3ccco3)c(COc3ccccc3)nc21 |  | 14.6 µM (active)
71 | O=S(=O)(c1cccc(C(F)(F)F)c1)N1CCN(c2nc(-c3cccs3)nc3ccccc23)CC1 | 3.79 | 
72 | Cc1ccc(C)c(OCCC(=O)OCC(=O)N2CCN(c3ccccc3)CC2)c1 | -20.4 | 
73 | COc1ccc(-c2onc(C)c2C)cc1S(=O)(=O)NCC1CCN(Cc2cccc(F)c2)CC1 |  | 25.9 µM (active)
74 | Cc1c(/C=N/N2C(=O)C3C4C=CC(C4)C3C2=O)c2ccccc2n1C (centres undefined) | -28.9 | 
75 | O=C(O)C1CCN(c2ncnc3ccc(-c4ccccc4C(F)(F)F)cc23)CC1 | 2.09 | 
76 | O=C(CSc1ncccn1)NC(=O)NCc1ccccc1 | -8.73 | 
77 | COc1ccc(Cn2cc(CN3CCS(=O)(=O)N(Cc4ccc(-c5cccc(Cl)c5)cc4)C(C)C3=O)nn2)cc1 (centres undefined) |  | 25.9 µM (active)
78 | CCCCOC(=O)Nc1nnc(CC(=O)NCc2ccccc2)s1 | -11.9 | 

Row | Structure (SMILES) | activity change, negative = growth inhibition [%] | Potency
79 | Cc1nccn1-c1ccc(NC(=O)[C@H]2O[C@@H](n3cnc4c(N)ncnc43)[C@H](O)[C@@H]2O)cc1 | 1.47 | 
80 | O=S(=O)(Nc1ccc(OC(F)(F)F)cc1)c1cccc2nonc12 | -26.6 | 
81 | c1ccc(-n2nnnc2N2CCOCC2)cc1 | -13.8 | 
82 | CSc1ncc(Cl)c(C(=O)Nc2ccc(S(=O)(=O)N3CCCC(C)C3)cc2)n1 (centres undefined) |  | 14.6 µM (active)
83 | CCC(C)c1ccc(NC(=S)N2CCCC2)cc1 (centres undefined) |  | 10.3 µM (active)
84 | COc1ccc2[nH]cc(CCNc3cc(-c4ccccc4CN(C)C)ncn3)c2c1 | -17.5 | 
85 | NC(=O)C1CCN(C(=O)COc2cccc3cccnc23)CC1 | 1.62 | 
86 | CCC(C(=O)Nc1ccc2c(c1)OCCO2)c1ccccc1 (centres undefined) | -21 | 
87 | CCN(CC)c1cc(NC2CCCCC2)c2c3c(onc13)-c1ccccc1C2=O |  | 18.4 µM (active)
88 | Cc1cccc(CC(=O)Nc2c3c(nn2-c2cccc(Cl)c2)CS(=O)C3)c1 (centres undefined) | -0.756 | 
89 | CCOC(=O)CSc1nnc(-c2ccncc2)o1 | -15.1 | 
90 | CCN(CC(=O)NCc1ccc(F)cc1)S(=O)(=O)c1ccc(Cl)s1 | -10.1 | 
91 | Cc1ccc(CC2S/C(=C(/C#N)C(=O)N3CCOCC3)N(c3ccccc3)C2=O)cc1 (centres undefined) | -17.2 | 
92 | O=C(COC(=O)c1ccc(N2CCCC2=O)cc1)c1ccc(OC(F)F)cc1 | -19.2 | 
93 | C/C(=N\NC(=O)COc1ccc(C)cc1[N+](=O)[O-])c1ccc2c(c1)OCCO2 | -13.3 | 
94 | COc1ccc(CC(NC(C)=O)C(=O)NC2CCN(C(=O)c3ccc(Cl)cc3)CC2)cc1 (centres undefined) | -5.27 | 
95 | CC1(C)CC(=O)C=C(Nc2ccccc2)C1 | 0.545 | 
96 | O=C(NCCN=C1NS(=O)(=O)c2ccccc21)c1ccc(S(=O)(=O)N2CCOCC2)cc1 | -8 | 
97 | CCCNC(=O)CCC(=O)N1Cc2ccccc2Oc2ncccc21 | -4.93 | 
98 | CCCc1cc(=O)[nH]c(SCC(=O)Nc2sc3c(c2C#N)CCCC3)n1 | 12.1 | 
99 | Cc1nnc(C)c2c(C)n(N)c(C)c12 | -3.03 | 
100 | OCCc1ccc(NCCc2ccco2)cc1 | -7.84 | 
101 | O=C(OCC(=O)N1CCCCCC1)c1cnc(Cl)c(Cl)c1 | 8.48 | 
102 | O=C(CN1CCN(c2nc(-c3ccccc3)cs2)CC1)NCc1ccc2c(c1)OCO2 | -25.4 | 
103 | CCc1nnc(NC(=O)CCC(=O)N2CCN(c3cc(C)ccc3C)CC2)s1 | -7.76 | 
104 | CCOc1ccc(S(=O)(=O)Nc2ccc(OC)nc2)cc1 |  | 23.1 µM (active)

Reference: PubChem BioAssay AID686978 (National Center for Advancing Translational Sciences (NCATS), 2013)
